The target in assay [1] is Leukocyte tyrosine kinase receptor (Homo sapiens) (UniProt P29376). To be noted: at 1 µM.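 Also: each value is the mean inhibition of LTK.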
Assay [2] addresses Tyrosine-protein kinase Lyn (Homo sapiens) (UniProt P07948). To be noted: at 0.1 µM.
For assay [3] the target is unchanged. The conditions noted are these: at 1 µM.
Assay [4] has the same target. To be noted: at 0.1 µM. The source holds these as a separate data set.
Assay [5] has the same target. To be noted: at 1 µM. This is another data set of the same source.
The target of assay [6] is T1, Tyrosine-protein kinase Mer (Homo sapiens) (UniProt Q12866).
T1 sequence (whole entry): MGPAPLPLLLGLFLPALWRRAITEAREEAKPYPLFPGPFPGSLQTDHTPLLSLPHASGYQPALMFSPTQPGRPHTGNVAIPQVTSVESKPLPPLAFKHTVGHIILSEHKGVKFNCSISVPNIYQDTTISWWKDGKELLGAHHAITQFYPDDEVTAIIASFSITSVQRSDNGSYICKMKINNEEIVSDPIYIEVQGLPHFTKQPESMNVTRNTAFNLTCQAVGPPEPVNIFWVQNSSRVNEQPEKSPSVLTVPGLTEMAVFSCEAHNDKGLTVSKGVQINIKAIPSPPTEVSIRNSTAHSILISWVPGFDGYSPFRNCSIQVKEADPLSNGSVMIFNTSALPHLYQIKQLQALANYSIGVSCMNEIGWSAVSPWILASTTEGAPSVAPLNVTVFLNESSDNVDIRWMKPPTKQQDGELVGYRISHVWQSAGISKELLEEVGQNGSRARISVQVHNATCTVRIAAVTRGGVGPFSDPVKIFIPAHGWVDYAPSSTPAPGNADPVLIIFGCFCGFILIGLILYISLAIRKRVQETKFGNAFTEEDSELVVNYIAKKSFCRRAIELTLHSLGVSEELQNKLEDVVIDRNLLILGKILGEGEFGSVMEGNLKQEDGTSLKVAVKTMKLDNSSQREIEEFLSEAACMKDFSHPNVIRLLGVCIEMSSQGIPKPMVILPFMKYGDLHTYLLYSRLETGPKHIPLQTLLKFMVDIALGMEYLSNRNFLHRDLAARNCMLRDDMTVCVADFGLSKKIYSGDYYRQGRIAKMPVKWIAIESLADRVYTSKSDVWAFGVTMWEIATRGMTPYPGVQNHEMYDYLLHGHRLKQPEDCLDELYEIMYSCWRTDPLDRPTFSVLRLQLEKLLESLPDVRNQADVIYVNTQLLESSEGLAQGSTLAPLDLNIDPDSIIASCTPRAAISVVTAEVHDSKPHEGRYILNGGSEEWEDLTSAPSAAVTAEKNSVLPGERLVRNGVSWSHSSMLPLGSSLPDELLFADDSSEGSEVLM
To be noted: at 0.1 µM.

Assay [7] addresses T1, Tyrosine-protein kinase Mer (Homo sapiens). The conditions noted are these: at 1 µM.
For assay [8], the target named is Hepatocyte growth factor receptor (Homo sapiens) (UniProt P08581). To be noted: at 0.1 µM.
Assay [9] has the same target. The conditions noted are these: at 1 µM.
Assay [10] addresses T2, Muscle, skeletal receptor tyrosine-protein kinase (Homo sapiens) (UniProt O15146).
T2 sequence (whole entry): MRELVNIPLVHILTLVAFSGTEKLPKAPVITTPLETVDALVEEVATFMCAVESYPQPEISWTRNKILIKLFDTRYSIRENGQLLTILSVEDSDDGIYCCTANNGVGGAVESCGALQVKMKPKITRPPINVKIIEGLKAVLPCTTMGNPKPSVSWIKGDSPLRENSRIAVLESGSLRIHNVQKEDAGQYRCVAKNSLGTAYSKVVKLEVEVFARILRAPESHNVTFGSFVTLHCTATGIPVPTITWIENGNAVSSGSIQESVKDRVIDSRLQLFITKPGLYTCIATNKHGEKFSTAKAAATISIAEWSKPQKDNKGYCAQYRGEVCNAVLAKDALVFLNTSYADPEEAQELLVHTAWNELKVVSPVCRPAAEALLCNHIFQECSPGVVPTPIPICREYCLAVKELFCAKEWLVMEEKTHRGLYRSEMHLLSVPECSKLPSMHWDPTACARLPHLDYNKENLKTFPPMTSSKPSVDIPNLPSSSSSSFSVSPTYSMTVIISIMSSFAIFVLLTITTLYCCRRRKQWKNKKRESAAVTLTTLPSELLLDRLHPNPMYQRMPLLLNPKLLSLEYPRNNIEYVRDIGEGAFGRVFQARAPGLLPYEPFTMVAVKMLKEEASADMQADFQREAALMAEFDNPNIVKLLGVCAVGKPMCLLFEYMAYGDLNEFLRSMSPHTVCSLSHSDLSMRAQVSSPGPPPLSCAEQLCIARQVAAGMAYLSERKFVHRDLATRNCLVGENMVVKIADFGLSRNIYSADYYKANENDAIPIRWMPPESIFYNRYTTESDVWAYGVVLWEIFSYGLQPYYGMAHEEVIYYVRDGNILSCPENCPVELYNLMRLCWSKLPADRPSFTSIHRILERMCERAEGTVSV
To be noted: at 0.1 µM.

Assay [11] addresses T2, Muscle, skeletal receptor tyrosine-protein kinase (Homo sapiens). To be noted: at 1 µM.
For assay [12], the target named is Platelet-derived growth factor receptor alpha (Homo sapiens) (UniProt P16234). To be noted: at 0.1 µM.
Sequence of Platelet-derived growth factor receptor alpha (Homo sapiens) (P16234 whole entry): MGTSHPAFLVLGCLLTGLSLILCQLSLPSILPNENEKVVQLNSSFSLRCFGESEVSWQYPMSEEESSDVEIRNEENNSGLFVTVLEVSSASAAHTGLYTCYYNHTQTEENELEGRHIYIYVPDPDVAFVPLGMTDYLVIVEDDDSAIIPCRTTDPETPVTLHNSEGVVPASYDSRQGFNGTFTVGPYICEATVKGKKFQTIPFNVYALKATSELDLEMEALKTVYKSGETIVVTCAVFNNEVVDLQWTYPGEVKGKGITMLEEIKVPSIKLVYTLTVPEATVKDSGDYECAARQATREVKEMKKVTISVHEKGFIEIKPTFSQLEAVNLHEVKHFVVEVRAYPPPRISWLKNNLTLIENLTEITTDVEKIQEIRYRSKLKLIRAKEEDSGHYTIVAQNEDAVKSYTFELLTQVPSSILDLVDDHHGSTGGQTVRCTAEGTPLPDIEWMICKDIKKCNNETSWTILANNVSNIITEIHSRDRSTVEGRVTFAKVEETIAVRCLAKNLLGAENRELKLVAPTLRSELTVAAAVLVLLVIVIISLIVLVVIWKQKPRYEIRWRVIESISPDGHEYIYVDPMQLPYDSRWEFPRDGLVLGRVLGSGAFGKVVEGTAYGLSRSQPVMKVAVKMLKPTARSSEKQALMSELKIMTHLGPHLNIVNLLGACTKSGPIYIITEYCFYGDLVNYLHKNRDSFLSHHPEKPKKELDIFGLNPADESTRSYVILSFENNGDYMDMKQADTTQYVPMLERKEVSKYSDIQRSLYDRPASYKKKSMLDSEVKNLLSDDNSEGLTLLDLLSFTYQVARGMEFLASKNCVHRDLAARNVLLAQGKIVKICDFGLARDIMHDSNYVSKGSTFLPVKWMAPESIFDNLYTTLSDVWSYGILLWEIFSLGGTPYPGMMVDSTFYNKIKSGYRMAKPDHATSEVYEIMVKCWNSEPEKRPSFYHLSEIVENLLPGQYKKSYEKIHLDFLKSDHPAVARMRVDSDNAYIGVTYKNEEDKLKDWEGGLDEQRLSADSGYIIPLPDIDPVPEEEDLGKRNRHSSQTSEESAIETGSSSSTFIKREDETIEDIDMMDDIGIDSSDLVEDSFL
The target is the same in assay [13]. The conditions noted are these: at 1 µM.
In assay [14] the test system is Platelet-derived growth factor receptor alpha (Homo sapiens), P16234 [D842V]. To be noted: at 0.1 µM.
Sequence of Platelet-derived growth factor receptor alpha (Homo sapiens), P16234 [D842V] (P16234 whole entry D842V): as the sequence (P16234 whole entry) above, with D842V counted along it
For assay [15] the test system is unchanged. To be noted: at 1 µM.
Assay [16] has as its system Platelet-derived growth factor receptor alpha (Homo sapiens), P16234 [T674I]. The conditions noted are these: at 0.1 µM.
For assay [17] the test system is unchanged. The conditions noted are these: at 1 µM.
Assay [18] deals with Platelet-derived growth factor receptor alpha (Homo sapiens), P16234 [V561D]. The conditions noted are these: at 0.1 µM.
Sequence of Platelet-derived growth factor receptor alpha (Homo sapiens), P16234 [V561D] (P16234 whole entry V561D): as the sequence (P16234 whole entry) above, with V561D counted along it
Assay [19] shares this test system. The conditions noted are these: at 1 µM.
For assay [20], the target named is Platelet-derived growth factor receptor beta (Homo sapiens) (UniProt P09619). The conditions noted are these: at 0.1 µM.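 Also: reported value is the mean percent inhibition of the kinase.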

Seven compounds from ChEMBL document CHEMBL1961873, “Compounds: GSK PKIS; Assays: Nanosyn kinase panel” (2012) can be followed below.

SMILES strings stand for the structures.

Sequence of Platelet-derived growth factor receptor alpha (Homo sapiens), P16234 [T674I] (P16234 whole entry T674I): as the sequence (P16234 whole entry) above, with T674I counted along it
Sequence of Tyrosine-protein kinase Lyn (Homo sapiens) (P07948 2-512 limits assumed): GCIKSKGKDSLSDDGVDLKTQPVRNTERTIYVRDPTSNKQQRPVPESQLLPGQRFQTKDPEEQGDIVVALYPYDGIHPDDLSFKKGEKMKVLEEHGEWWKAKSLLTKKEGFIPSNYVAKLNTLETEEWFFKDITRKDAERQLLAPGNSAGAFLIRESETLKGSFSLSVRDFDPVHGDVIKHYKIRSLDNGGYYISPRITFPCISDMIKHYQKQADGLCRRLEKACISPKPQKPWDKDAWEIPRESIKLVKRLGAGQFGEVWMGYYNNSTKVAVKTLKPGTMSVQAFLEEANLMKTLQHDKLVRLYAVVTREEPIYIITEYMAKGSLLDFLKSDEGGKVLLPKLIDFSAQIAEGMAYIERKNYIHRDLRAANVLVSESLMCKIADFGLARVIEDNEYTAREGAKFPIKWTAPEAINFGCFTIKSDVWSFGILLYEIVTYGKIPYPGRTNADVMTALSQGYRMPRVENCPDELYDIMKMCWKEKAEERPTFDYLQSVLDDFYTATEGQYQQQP

As a reminder, the inhibition is the change of the read-out against control, counted positive when it falls. On to `C[C@@H](Oc1cc(-n2cnc3ccc(OCC4CCN(C)CC4)cc32)sc1C(N)=O)c1ccccc1C(F)(F)F`, for which the inhibition is 3.18% in assay [1]; 1.14% in assay [2]; 18.9% in assay [3]; 1.52% in assay [4]; 16.5% in [5]; -0.95% in assay [6]. Also, the inhibition in assay [7] was 6.99%; in assay [8], 2.85%; in [9] it was 9.84%; in assay [10] it was 41.3%; in assay [11] it was 76%; in assay [12], 25.1%. For the same compound, the inhibition in assay [13] was found to be 69.4%; in assay [14] it was 18.1%; in assay [15], 65.6%; in [16], 4.88%; in assay [17], 46%; in assay [18], 17.7%. Further, the inhibition in assay [19] turned out to be 66.2%; in assay [20], 56.3%.
Take `Cc1ccc(Nc2ccnc(Nc3cccc(C(N)=O)c3)n2)cc1O`: the inhibition is 15.9% in assay [1]; 61.2% in assay [2]; 90.5% in assay [3]; 56.5% in assay [4]; 88.8% in assay [5]; 1.3% in assay [6]. The inhibition was determined as 11.7% in assay [7]; 5.11% in [8]; 6.87% in [9]; 5.89% in assay [10]; 26.7% in assay [11]; 48.1% in [12]. The inhibition in assay [13] turned out to be 82.3%; in [14], 48.4%; in [15], 88.5%; in assay [16], 6.94%; in assay [17] it was 26.3%; in assay [18], 46.3%. The figures for the inhibition in assay [19] and in assay [20] were 87.2% and 54.7%, respectively.
As for `Oc1cccc(-c2nc(-c3ccccc3)[nH]c2-c2ccncc2)c1`, the inhibition came out at 7.05% in assay [1]; 9.9% in assay [2]; 31.3% in [3]; 6.99% in [4]; 25.4% in [5]; 1.35% in [6]. Further, the inhibition came to 6.42% in [7]; 6.73% in assay [8]; 11.1% in assay [9]; 4.05% in [10]; 8.69% in [11]; 8.99% in assay [12]. In addition, the inhibition came out at 18.5% in assay [13]; 4% in assay [14]; 13.2% in assay [15]; 5.63% in [16]; 5.18% in assay [17]; 2.42% in assay [18]. Besides, the inhibition amounted to 9.69% in assay [19] and 5.66% in assay [20].
With `COc1cccc(-n2ncc3c(N/N=C/c4ccc(S(C)(=O)=O)cc4)ncnc32)c1`, the inhibition was determined as 2.05% in assay [1]; 54.1% in [2]; 76.5% in [3]; 48.1% in assay [4]; 73.3% in assay [5]; 6.96% in assay [6]. Besides, the inhibition was found to be 28.3% in [7]; 14.5% in assay [8]; 47.6% in [9]; 12.1% in [10]; 23.3% in assay [11]; 43.7% in assay [12]. For the same compound, the inhibition was 77.8% in [13]; 51.8% in assay [14]; 89% in assay [15]; 21% in assay [16]; 80.5% in assay [17]; 44.1% in assay [18]. The inhibition in assay [19] came out at 86.2%; in assay [20] it was 52.4%.
With `COc1ccc2ncnc(Nc3ccc(OCc4ccccc4)cc3)c2c1`, the inhibition in assay [1] was -0.07%; in assay [2] it was 2.3%; in assay [3], 6.36%; in assay [4], 1.2%; in assay [5] it was 4.75%; in assay [6] it was 2.16%. The inhibition in [7] is 12.9%; in [8], -2.88%; in assay [9], 2.39%; in assay [10], 1.31%; in assay [11], 1.74%; in [12] it was 4.33%. Further, the inhibition in [13] was determined as 12.2%; in [14], 0.76%; in assay [15] it was 1.54%; in assay [16], 2.64%; in [17], 4.95%; in assay [18], 1.76%. Further, the inhibition in assay [19] was determined as 4.16%; in assay [20], 0.54%.
Turning to `COc1cc(Nc2nccc(-c3cnn4ncccc34)n2)cc(OC)c1`, the inhibition in assay [1] came out at 34.1%; in assay [2], 3.81%; in [3], 29.3%; in assay [4], 2.46%; in assay [5], 23.6%; in assay [6], 1.07%. Moreover, the inhibition is 16.6% in assay [7]; 4.01% in assay [8]; 14.4% in assay [9]; 6.23% in [10]; 42.5% in assay [11]; 19.5% in assay [12]. The inhibition is 61.9% in assay [13]; 12.6% in assay [14]; 60.8% in assay [15]; 29% in [16]; 91.9% in assay [17]; 37.5% in assay [18]. The inhibition in [19] amounted to 75.2%; in assay [20], 40.2%.
Regarding `COC(=O)c1cncc(/C=C/c2c(C)cc(O)cc2C)c1`, the inhibition in [1] was determined as 4.87%; in [2], 12.3%; in assay [3], 46.2%; in assay [4], 7.81%; in assay [5] it was 41.9%; in assay [6] it was 0.09%. In addition, the inhibition stood at 2.53% in [7]; 1.79% in assay [8]; 11.5% in assay [9]; 2.48% in [10]; 3.88% in assay [11]; 14.8% in [12]. Moreover, the inhibition stood at 42.8% in assay [13]; 0.7% in [14]; 7.7% in [15]; 3.58% in assay [16]; 6.85% in [17]; 27% in assay [18]. For the same compound, the inhibition in [19] was 54.8%; in [20], 9.77%.
